The entries come from a sample that favours hits as a whole.
U2OS ROS induce: raises reactive oxygen species in U2OS cancer cells; ROS induction (% of piperlongumine), % at 10 µM; 46,000 tested, 2% active; U2OS ROS induction, H2DCF-DA fluorescence; in the data active = ROS induction above about 79%, passing the limit was not always enough;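 note: 0% = DMSO vehicle median and 100% = reference compound median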
NOMO-1 viab: STK33 inhibitor candidate reducing NOMO-1 cell viability | NOMO-1 AML viability, CellTiter-Glo luminescence, 72 h | 37,000 tested, 7.5% active | AID 2330 | inhibition, % (test concentration not listed); in the data active = inhibition above about 80%
* marks the source's active call; other numbers are inactive results; ? = inconclusive; / = no result shown.

SMILES	U2OS ROS induce	NOMO-1 viab
C[C@@H]1CN([C@H](C)CO)C(=O)c2cccc(NC(=O)Nc3cccc4ccccc34)c2O[C@@H]1CN(C)Cc1ccc(C(=O)O)cc1	-4	6
CCOc1cc([N+](=O)[O-])ccc1NC(=O)CC1Sc2ccccc2NC1=O (stereo not drawn)	18	110*
CS(=O)(=O)N(CC(=O)Nc1cc(Cl)ccc1Cl)c1ccc(I)cc1	4	20
Cc1noc(C)c1S(=O)(=O)Nc1ccc2c(c1)C(=O)N([C@H](C)CO)C[C@H](C)[C@@H](CN(C)Cc1ccc(C(=O)Nc3ccccc3N)cc1)O2	7	25
C[C@H]1CN([C@@H](C)CO)C(=O)c2cc(NC(=O)CCC(F)(F)F)ccc2O[C@H]1CN(C)CC1CC1	-17	5
COc1ccc2c(c1)nnc1n[nH]c(=O)n12	33	16
COC(=O)c1ccccc1NC(=O)c1cccc(NC(=O)COc2cc(C)c(Cl)c(C)c2)c1C	/	102*
C=CCON1C(=O)CN(C(=O)Nc2ccccc2)C1c1ccccc1 (stereo not drawn)	1	/
C[C@@H]1CN([C@@H](C)CO)C(=O)c2cccc(NC(=O)Nc3ccc(C(F)(F)F)cc3)c2O[C@@H]1CN(C)C(=O)Nc1ccc2c(c1)OCO2	14	38
CCOC(=O)C1=C(c2cccs2)OC(N)=C(C#N)C1c1cccnc1 (stereo not drawn)	26	/
C[C@H](CO)N1C[C@H](C)[C@H](CN(C)Cc2ccc(C(F)(F)F)cc2)Oc2c(NC(=O)Nc3cccc4ccccc34)cccc2C1=O	45	112*
Cc1ccccc1OCc1nn2c(COc3ccccc3)nnc2s1	-28	46
O=C(CN1C(=O)C2C3C=CC(C4CC34)C2C1=O)Nc1ccc(Oc2ccccc2Cl)cc1 (stereo not drawn)	/	-1
Cc1ccc(S(=O)(=O)Nc2ccc3c(c2)CC(=O)N([C@H](C)CO)C[C@@H](C)[C@H](CN(C)Cc2ccc(Oc4ccccc4)cc2)O3)cc1	34	?
C[C@@H]1CN([C@@H](C)CO)C(=O)Cc2cc(NC(=O)Nc3ccc4c(c3)OCO4)ccc2O[C@@H]1CN(C)Cc1ccc(Oc2ccccc2)cc1	18	107*
N#Cc1ccccc1CSc1nnc(-c2ccc([N+](=O)[O-])cc2)n1-c1ccccc1	12	18
Cc1ccc(S(=O)(=O)Nc2cccc3c2O[C@@H](CN(C)S(=O)(=O)c2ccc(F)cc2)[C@H](C)CN([C@H](C)CO)C3=O)cc1	?	-6
CN1C(C(=O)NCC2CCCO2)=CC(c2cccs2)=NS1(=O)=O (stereo not drawn)	-9	/
Cc1ccc(NC(=O)CSc2nnc(-c3ccncc3)n2-c2ccc(Cl)cc2)cc1F	7	29
COc1ccc([C@H]2C=C(C(=O)N3CCCCC3)O[C@@H](OCc3ccc(CO)cc3)C2)cc1	45	/
C[C@H]1CN([C@@H](C)CO)C(=O)c2cc(NC(=O)Nc3ccc(C(F)(F)F)cc3)ccc2O[C@H]1CN(C)CC1CCCCC1	30	105*
C[C@H](CO)N1C[C@H](C)[C@@H](CN(C)Cc2ccc3c(c2)OCO3)Oc2ccc(NC(=O)Cc3cn(C)c4ccccc34)cc2C1=O	117*	52
COC(=O)C1=CN(C(CC(C)C)C(=O)OC)C=C(C(=O)OC)C1c1ccc(Br)cc1 (stereo not drawn)	95*	50
COCCOC(=O)N1C(=O)[C@@]2(c3cc(C#CC4(O)CCCCCC4)ccc31)[C@H](C(=O)N1CCN(c3ncccn3)CC1)[C@H]1C(=O)O[C@H](c3ccccc3)[C@H](c3ccccc3)N1[C@@H]2c1ccccc1OCCO	84*	/
COc1cc([N+](=O)[O-])ccc1NC(=O)CSc1nc(C)cc(C(F)(F)F)n1	/	14
SMILES	U2OS ROS induce	NOMO-1 viab
COC(=O)c1ccc(Cl)c(NC(=O)CN(c2cccc(F)c2)S(C)(=O)=O)c1	0	?
COc1ccccc1-c1oc2ccccc2c(=O)c1OC(=O)c1cccs1	16	/
COc1ccc(NC(=O)Nc2cccc3c2O[C@@H](CN(C)C(=O)Nc2ccc(C(F)(F)F)cc2)[C@@H](C)CN([C@H](C)CO)C3=O)cc1	6	29
CC(=O)c1cccc(NC(=O)CSc2nnc3c(n2)[nH]c2ccccc23)c1	64	59
CCOc1ccc(S(=O)(=O)NCc2ccccc2)cc1-c1nc2c(C(C)(C)C)nn(C)c2c(=O)[nH]1	201*	127*
COC(=O)COc1cccc(NC(=O)c2ccccc2-c2ccccc2C(=O)O)c1	-13	-4
CC(C)NC(=O)Nc1ccc2c(c1)CC(=O)N([C@@H](C)CO)C[C@H](C)[C@@H](CN(C)C(=O)Nc1ccc(F)cc1)O2	-15	9
Cc1ccc2nc(NCCCO)[nH]c2c1	/	26
C[C@@H]1CN([C@@H](C)CO)C(=O)CCCn2nncc2CO[C@H]1CN(C)C(=O)Nc1cccc(C(F)(F)F)c1	16	/
COc1cc(C=O)cc2c1[nH]c1ccccc12	-13	12
Cc1ccc(S(=O)(=O)Nc2cccc3c2O[C@@H](CN(C)Cc2ccc(Oc4ccccc4)cc2)[C@H](C)CN([C@H](C)CO)C3=O)cc1	9	30
CCc1ccc(NC(=O)CN2C(=O)CCc3ccccc32)cc1	-6	/
Cc1sc2ncnc(SCC(=O)Nc3ccc(-c4nc5ccccc5s4)cc3)c2c1C	/	19
CC(C)(C)c1ccc(C(=O)NN)s1	-12	/
Cc1cc(C(=O)Nc2cccc3c2O[C@H](CN(C)Cc2ccc(C(=O)Nc4ccccc4N)cc2)[C@@H](C)CN([C@@H](C)CO)C3=O)n(C)n1	189*	?
C[C@@H]1CN([C@H](C)CO)C(=O)c2cccc(NS(=O)(=O)c3ccc(Cl)cc3)c2O[C@H]1CN(C)Cc1ccc(Oc2ccccc2)cc1	15	50
C[C@@H]1CN([C@H](C)CO)C(=O)c2cc(NC(=O)NC3CCCCC3)ccc2O[C@H]1CN(C)Cc1ccc(Oc2ccccc2)cc1	37	?
CC(CNC1CCCCC1)OC(=O)c1ccccc1 (stereo not drawn)	-16	22
O=C(/C=C/CCc1ccccc1)CCc1ccccc1	29	121*
Cc1ccc2c(c1)c(-c1ccccc1)c(-c1ccccc1)n2CC(O)CN1CCN(CCO)CC1 (stereo not drawn)	-2	90*
O=[N+]([O-])c1ccccc1-c1ccc(-c2nn3c(-c4ccccc4)nnc3s2)o1	174*	65
O=C(Nc1ccccc1)c1ccc(CSc2nnc(-c3ccncc3)n2-c2ccccc2)cc1	109*	33
COc1ccc(CN(C)C[C@H]2Oc3ccc(NC(=O)c4ccncc4)cc3C(=O)N([C@H](C)CO)C[C@@H]2C)cc1	-9	-10
COc1ccc(S(=O)(=O)N(C)C[C@H]2Oc3c(NS(=O)(=O)c4ccc(Cl)cc4)cccc3C(=O)N([C@@H](C)CO)C[C@@H]2C)cc1	-4	4
COc1ccc(S(=O)(=O)Nc2ccc3c(c2)CC(=O)N([C@@H](C)CO)C[C@H](C)[C@@H](CN(C)Cc2ccc(C(=O)Nc4ccccc4N)cc2)O3)cc1	2	45
SMILES	U2OS ROS induce	NOMO-1 viab
CCn1c(SCC(=O)Nc2ccc(Br)c(C)c2C)nnc1-c1ccccc1C	-11	22
COc1ccc(S(=O)(=O)Nc2cccc3c2O[C@@H](CN(C)C)[C@@H](C)CN([C@@H](C)CO)C3=O)cc1	-3	-14
Cc1noc(C)c1NC(=O)Nc1ccc2c(c1)C(=O)N([C@@H](C)CO)C[C@H](C)[C@@H](CN(C)S(=O)(=O)c1ccc(Cl)cc1)O2	-1	-29
C[C@H](CO)N1C[C@H](C)[C@H](CN(C)C(=O)Nc2cccc3ccccc23)Oc2ccc(NC(=O)Cc3cn(C)c4ccccc34)cc2C1=O	5	88*
C[C@H](CO)N1C[C@H](C)[C@@H](CN(C)CC2CCCCC2)Oc2ccc(NC(=O)Nc3ccc(C(F)(F)F)cc3)cc2C1=O	-2	127*
C=C(C)[C@@H]1CC[C@]2(C(=O)O)CC[C@]3(C)[C@H](CC[C@@H]4[C@@]5(C)CC[C@H](O)C(C)(C)[C@@H]5CC[C@]43C)[C@@H]12	0	105*
C=C1C(=O)O[C@@H]2C[C@H](C)[C@@]3(O)C[C@H](O)[C@@](C)(C[C@@H](OC(=O)C(C)C)[C@@H]12)O3	21	119*

Source: PubChem BioAssay
